Records with an inconclusive call do not appear. Activity calls are given as the source filed them. Calls come from the whole dose curve.

The nature of this assay: qHTS assay to identify small molecule agonists of H2AX - cell viability counter screen (AID 1224847). Note: top concentration of the series differs between compounds; nearly all actives have a fitted effect of over 30% in size. The following applies: CHO-K1 viability, CellTiter-Glo luminescence, 3 h; series mostly up to 154 µM. From the text: National Center for Advancing Translational Sciences [NCATS]
NIH Chemical Genomics Center [NCGC]
U.S. Environmental Protection Agency [EPA]
National Institutes of Environmental Health Sciences [NIEHS]
National Toxicology Program [NTP]
U.S. Food and Drug Administration [FDA]
HTRF phospho-H2AX (Ser139) assay (Cisbio Bioassays, US) enables the quantitative detection of the histone variant H2AX when phosphorylated on serine 139. When double-stranded DNA breaks, either by ionizing radiation or endogenous physiological processes, H2AX becomes phosphorylated at Ser139. This phospho-Ser139 serves as a sensitive biomarker for the detection of such breaks, localizing the site of DNA repair. So, HTRF phospho-H2AX Ser139 is a pertinent assay to study genome stability, the cell cycle, DNA repair, and it serves as a biomarker for cancer, and to understand aging. Wild type CHO-K1 cells were used to identify the inducers of Phospho-H2AX Ser 139 from the Tox21 compound collections. Also cytotoxicity of the Tox21 10K compound library against the CHO-K1 cell line was tested by measuring the cell viability using CellTiter-Glo assay (Promega, Madison, WI).
Tox21 Assay Protocol Summary:
The CHO-K1 cells suspended in culture medium containing 10% FBS were dispensed at 1000 cells/ 3 ul/well in 1536-well white wall/solid bottom plates (Greiner Bio-One North America, NC) using a Multidrop Combi (Thermo Fisher Scientific Inc., Waltham, MA). After the assay plates were incubated at 37C overnight, 23 nl of compounds at 15 concentrations (from 5-48 columns) or positive control (from 1 to 4 columns) were transferred to the assay plates using a Pintool station (Wako, San Diego, CA) into each well resulting in a final DMSO concentration of 0.76%. After 3hr incubation at 37C, 3 uL/well CellTiter-Glo luminescent cell viability reagent (Promega Corporation, Madison, WI) was added using a Flying Reagent Dispenser (FRD) (Aurora Discovery, CA). After incubation at room temperature for 30 min, the luminescence intensity was read using a ViewLux plate reader (PerkinElmer, Waltham, MA).
`Cc1ccc(C)c(OCCCC(C)(C)C(=O)O)c1`: the outcome was inactive.

For the compound `O=C(O)c1cc(N=Nc2ccc(S(=O)(=O)Nc3ccccn3)cc2)ccc1O`, the outcome was inactive.

Regarding `CCCC(O)C(CC)CO` (stereo not given), the call was inactive.

Take `Cc1cc(=O)[nH]c(=S)[nH]1`: the result was inactive.

For the compound `Nc1ccc(S(=O)(=O)Nc2nccs2)cc1`, the call was inactive.

Consider `CC(=O)NS(=O)(=O)c1ccc(N)cc1`, for which the compound was classed as inactive.

Regarding `C/C=C/c1ccc(OC)cc1`, the compound was classed as inactive.

Turning to `CCCCC1C(=O)N(c2ccccc2)N(c2ccccc2)C1=O`, the result was inactive.

As to `NC(=O)c1cnccn1`, the result was inactive.

As for `CCCCC(CC)COC(=O)/C=C/c1ccc(OC)cc1` (stereo not given), the outcome was inactive.

Regarding `NC(=O)c1ccccc1O`, the result was inactive.

For the compound `NC(N)=NC(=O)c1nc(Cl)c(N)nc1N`, the result was inactive.

In the case of `Nc1ccc(C(=O)O)cc1`, the outcome was inactive.

With `C[C@]12C=CC(=O)C=C1CC[C@@H]1[C@@H]2[C@@H](O)C[C@@]2(C)[C@H]1CC[C@]2(O)C(=O)CO`, the compound was classed as inactive.

Regarding `NNC(=O)c1ccncc1`, the outcome was inactive.

For `N=C(N)c1ccc(OCCCCCOc2ccc(C(=N)N)cc2)cc1`, the call was inactive.

Turning to `O=C(O)c1[nH]n(-c2ccc(S(=O)(=O)O)cc2)c(=O)c1N=Nc1ccc(S(=O)(=O)O)cc1`, the call was inactive.

As for `Cn1c(=O)c2[nH]cnc2n(C)c1=O`, the result was inactive.

In the case of `OC(Cn1cncn1)(Cn1cncn1)c1ccc(F)cc1F`, the compound was classed as inactive.

With `O=C(O)C(=O)O`, the call was inactive.

With `Cc1noc(NS(=O)(=O)c2ccc(N)cc2)c1C`, the compound was classed as inactive.

With `O=C(O)CCC(=O)O`, the compound was called inactive.

Consider `Nc1ccc(S(=O)(=O)c2ccc(N)cc2)cc1`, for which the outcome was inactive.

On to `CC(=O)OCC(COC(C)=O)OC(C)=O`, for which the result was inactive.

For the compound `O=c1ccc2ccccc2o1`, the result was inactive.

Regarding `CC(C)(Oc1ccc(C2CC2(Cl)Cl)cc1)C(=O)O` (stereo not given), the result was inactive.

As to `O=C(C1CCCCC1)N1CC(=O)N2CCc3ccccc3C2C1` (stereo not given), the compound was classed as inactive.

As to `CCOc1ccc(NC(=O)CC(C)O)cc1` (stereo not given), the compound was classed as inactive.

As to `Cc1cn([C@H]2C[C@H](N=[N+]=[N-])[C@@H](CO)O2)c(=O)[nH]c1=O`, the result was inactive.

Consider `CCCC(CCC)C(=O)O`, for which the result was inactive.

`CCCNC(=O)NS(=O)(=O)c1ccc(Cl)cc1`: the outcome was inactive.

Regarding `OCCc1ccccc1`, the result was inactive.

`O=C(O)CCCCCCCC(=O)O`: the outcome was inactive.

For `NS(=O)(=O)c1cc(C(=O)O)c(NCc2ccco2)cc1Cl`, the call was inactive.

Consider `CCCCCCCCCCCCCCCC(=O)O`, for which the compound was called inactive.

Turning to `CCCN(CCC)S(=O)(=O)c1ccc(C(=O)O)cc1`, the compound was classed as inactive.

Turning to `CNC[C@H](O)c1cccc(O)c1`, the outcome was inactive.

On to `O=C(c1ccccc1)C(O)c1ccccc1` (stereo not given), for which the compound was classed as inactive.

Turning to `O=C(O)CCCCC(=O)O`, the outcome was inactive.

`O=C(O)/C=C\C(=O)O`: the compound was classed as inactive.

For the origin of these results see PubChem BioAssay (Tox21).
